Rows were chosen to be rich in hits. Some 11% of all compounds tested hit in one or more screens of this group.
AMA1-RON2 inh = disrupts binding of P. falciparum AMA1 to RON2; 360,000 compounds, 0.2% hits; AlphaScreen AMA1-biotinylated RON2 peptide binding; AID 720542; Potency, µM (series often up to 58.2 µM), for the others: at the top dose activity change, negative = inhibition, actives largely listed as inhibitors;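 note: 0% = vehicle wells and -100% = peptide control; nearly all actives have a fitted effect of over 45% in size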
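AMA1 (3D7) with his tag at 25 nM final met compounds first, then biotinylated RON2 peptide at 25 nM; detection used donor plus acceptor beads, 10 µg/mL apiece, read by AlphaScreen after 30 min at room temperature.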
AmpC inh no detg = AmpC beta-lactamase inhibition without detergent. P00811. AmpC nitrocefin hydrolysis, absorbance 480 nm, 0.0001% Triton. Potency, µM (doses to about 57.1 µM), without a hit: at the highest dose activity change, negative = inhibition, actives largely listed as inhibitors. 330,000 compounds, 0.52% hits. AID 485341;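 note: plate controls were no compound for no effect and no enzyme for full effect; nearly all actives have a fitted effect of over 20% in size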
Target sequence (P00811 whole entry, looked up): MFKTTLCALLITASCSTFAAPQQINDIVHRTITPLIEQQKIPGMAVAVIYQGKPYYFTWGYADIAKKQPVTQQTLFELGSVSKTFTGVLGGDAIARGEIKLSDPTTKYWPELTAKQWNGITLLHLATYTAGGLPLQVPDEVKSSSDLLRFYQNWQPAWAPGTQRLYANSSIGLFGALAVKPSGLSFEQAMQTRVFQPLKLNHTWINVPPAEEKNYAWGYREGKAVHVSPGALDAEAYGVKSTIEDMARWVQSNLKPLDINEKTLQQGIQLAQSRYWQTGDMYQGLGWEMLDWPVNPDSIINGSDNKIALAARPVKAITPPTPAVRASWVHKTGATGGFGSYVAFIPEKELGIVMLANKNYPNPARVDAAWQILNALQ
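20 mM phosphate pH 7.0 + 0.01% (detergent screen) or 0.0001% Triton X-100; 5.3 nM AmpC reagent; cpd preinc 15 min RT; nitrocefin (800 uM stock) to start; A480 q20 s × 4 min; Activity was normalised to no-enzyme and no-compound control wells.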
Pf growth 96h = inhibits malaria parasite growth, 96 h; AID 504834; P. falciparum luciferase reporter growth, 96 h; 320,000 compounds, 6.9% hits; Potency, µM (titrated, usually from 28.7 µM), for inactives: top-dose activity change, negative = inhibition, actives largely listed as inhibitors
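Two parasite generations (96 h, 37 C, 5% CO2) of compound exposure in infected erythrocytes (0.05% parasitemia, 2% hematocrit). Luciferase-reporter P. falciparum; decreased luminescence indicates inhibited growth, aimed at apicoplast-acting delayed death.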
HCV inh = inhibitors of hepatitis C virus infection | 340,000 compounds, 3.4% hits | Potency, µM (highest dose often 41.8 µM), for inactives: at the top dose activity change, negative = inhibition, usual class: inhibitors | Huh7.5.1 HCVcc-Cre infection, luciferase reporter, 44 h
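HCVcc-Cre virus at an moi near 0.5 was added right after compound to cells cultured 4 h from seeding (1,000 cells/well). Luciferase activity was determined 44 h later, 15 min after substrate addition at RT.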
Pf growth 48h = P. falciparum growth inhibition at 48 hours (one generation) | AID 504832 | 310,000 compounds, 5.9% hits | P. falciparum luciferase growth in erythrocytes, 48 h | Potency, µM (doses to about 28.7 µM), for the others: top-dose activity change, negative = inhibition, hits mostly inhibitors
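Cell-based growth assay: transgenic P. falciparum expressing firefly luciferase, cultured in red cells within RPMI 1640 containing 0.5% w/v Albumax, 24 mM bicarbonate and gentamycin. A drop in luciferase activity indicates inhibition.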
AmpC detergent = AmpC beta-lactamase inhibition with detergent present. P00811. AmpC hydrolysis of nitrocefin, absorbance 480 nm, 0.01% Triton. Potency, µM (top dose mostly 114 µM), for inactives: at the top dose activity change, negative = inhibition, most hits filed as inhibitors. 370,000 compounds, 0.041% hits;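 note: 0% = no-compound wells and -100% = no-enzyme wells; nearly all actives have a fitted effect of over 25% in size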
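AmpC (5.3 nM in the dispensed reagent) in 20 mM phosphate pH 7.0 with 0.01% (detergent screen) or 0.0001% Triton X-100 was preincubated with compounds for 15 min at room temperature. Nitrocefin was then added from an 800 uM solution, and hydrolysis was followed at 480 nm.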
The depositor's hits bear a star; ? = inconclusive; / = no result given. Calls come from the whole dose curve; as a rule, active = well fitted curve in the direction sought with a large enough effect; inconclusive = small, poorly fitted or top-dose-only effect, or another doubt; inactive = no such curve, though single readings can be large; an effect the other way counts as inactive or inconclusive. Unless noted, % is set by controls: 0 for no effect and ±100 for the full control effect; potency is the fitted concentration of half-maximal effect.

SMILES	AMA1-RON2 inh	AmpC inh no detg	Pf growth 96h	HCV inh	Pf growth 48h	AmpC detergent
COc1ccccc1CCNC(=O)c1cc(-c2ccccn2)nc2ccc(Br)cc12	/	-26%	32%	/	12%	3%
CC1Cc2cc(S(=O)(=O)N3CCC(C(=O)N(C)Cc4ccccc4)CC3)ccc2N1C(=O)C1CC1 (stereo not drawn)	-6%	107%	10µM*	5.6µM*	13µM*	-2%
Fc1ccc(Nc2nc(Oc3ccccc3F)nc(N3CCCC3)n2)cc1	?	-11%	/	?	1.5µM*	0%
CCCC(c1nnnn1CS(=O)(=O)c1ccc(C)cc1)N1CCN(c2ccc(F)cc2)CC1 (stereo not drawn)	2%	-33%	?	15%	17µM*	?
COc1ccccc1C(=O)Nc1cccc(OCc2cc(=O)n3ccccc3n2)c1	/	/	/	/	/	19%
Cc1ccc2nc(-c3ccncc3)cc(C(=O)NCc3ccccc3F)c2c1	-2%	106%	15µM*	-21%	?	4%
CCOC(=O)C(NC(C)=O)C(OC(C)=O)c1cccc(N(CCCl)CCCl)c1 (stereo not drawn)	-24%	62%	10µM*	-20%	?	5%
O=[N+]([O-])c1ccc(C(c2sc3nc(-c4ccco4)nn3c2O)N2CCN(c3cccc(Cl)c3)CC2)cc1 (stereo not drawn)	/	/	/	/	/	0%
CCN(CC(=O)Nc1ccc(OC)cc1)CC(=O)Nc1sc2c(c1C(=O)OC)CCCC2	62%	64%	-70%	7.9µM*	?	5%
COCCNc1nc(SC)nc2sc3c(c12)CCN(C)C3	2%	-3%	?	-18%	0%	0%
CCN(CC)S(=O)(=O)c1ccc(N2CCN(C)CC2)c(NC(=O)CSCC(=O)Nc2cccc(C)c2)c1	7%	65%	?	-4%	17µM*	-21%
O=C(CCn1c(=O)c2ccccc2n(Cc2ccccc2)c1=O)NC1CCN(Cc2ccccc2)CC1	-2%	0%	8.3µM*	?	?	-1%
COc1cccc(CNc2sc3c(c2C(=O)Nc2ccc(OC)cc2OC)CCC3)c1	/	/	/	/	/	3%
Cc1nc(NC2=NCN(Cc3ccco3)CN2)nc2ccccc12	/	-13%	1.9µM*	/	-20%	5%
Cc1nc2nc(SCC(=O)NCCCN3CCOCC3)nn2c(C)c1Cc1ccccc1	0%	3%	3.3µM*	10%	?	6%
CCOC(=O)c1cnc2cc(C)nn2c1C	0%	-13%	2%	-4%	/	-4%
Cc1cc(C)cc(NC(=O)C2CCN(c3cc(C)nc4c(-c5ccc(Cl)cc5)c(C)nn34)CC2)c1	/	/	/	/	/	-12%
COCCN(CCOC)c1nc(-c2ccccc2)nc2ccccc12	4%	55%	?	?	13µM*	-19%
CCCCNC(=O)C(CC)Sc1nc2ccccc2c(=O)n1CCc1ccc(OC)c(OC)c1 (stereo not drawn)	/	/	/	/	/	6%
CCC(CO)Oc1cc(NCc2cccc(OC)c2)c2ncn(C(C)C)c2c1 (stereo not drawn)	-4%	143%	/	2µM*	/	/
CNC(=S)N(Cc1ccco1)Cc1cc2cc(OC)ccc2[nH]c1=O	-8%	50%	293%	-30%	2.6µM*	1%
CCN(C[C@H]1N[C@@](Cc2ccccc2)(C(=O)OC)[C@H]2C(=O)N(C)C(=O)[C@@H]12)S(=O)(=O)c1ccc(-c2ccccc2)cc1	-3%	83%	/	18µM*	/	/
O=C(CCSCc1cnn(-c2ccccc2)c1-n1cccc1)NCc1ccc(Cl)cc1	/	/	/	/	/	-8%
O=C(C(Sc1ccccc1)c1ccccc1)N1CCN(c2ccccc2)CC1 (stereo not drawn)	?	-10%	?	3%	?	-12%
Cc1cc(-c2ccco2)n(CC(=O)NCc2ccccc2)n1	-9%	15%	-22%	3%	/	?
Cc1noc(C)c1COc1ccccc1C(=O)NCCOc1ccccc1F	7%	6%	-38%	?	-11%	5%
